Drawing on PubChem BioAssay (NCI), this text covers growth for 14 compounds.

Experiment in all cases: NCI-60 one-dose screen, 48 h (100 = growth as untreated, 0 = no growth, -100 = all killed)
Holding throughout (conditions): 10 µM unless noted

The test system of test [1] is HT29 colon.
The test system of test [2] is SNB-75 CNS.
The test system of test [3] is SNB-19 CNS.
In test [4] the test system is U251 CNS.
Test [5] relates to PC-3 prostate.
Test [6] has as its system SK-MEL-5 melanoma.
The test system of test [7] is UACC-62 melanoma.
In test [8] the test system is LOX IMVI melanoma.
Test [9] concerns SK-MEL-28 melanoma.
Test [10] has as its system SK-MEL-2 melanoma.

The structures appear in SMILES notation. This is part of a sample that, as a whole, favours compounds with a hit. Of some 83,000 tested, about 20% had one in any assay.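 Values shown are percent growth following 48 h exposure of cells in 96-well plates to a single concentration of compound; below 10 was considered active.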 A number with no mark means an inactive call. The source made the active and inactive calls.

In the case of `CCOc1ccccc1C(=O)OCC(=O)Nc1cccc(S(=O)(=O)N(C)C)c1`, the growth is 98.6% in [1]; 82.7% in test [2]; 83.5% in test [3]; 105% in [4]; 107% in [5]; 97.4% in test [6]. Moreover, the growth in test [7] was 94.5%; in test [8], 101%; in [9] it was 104%; in test [10], 94.2%.
With `O=Cc1c[nH]c2ccc(NC(=O)OCc3ccccc3)cc12`, the growth was 89% in [1]; 87.1% in [2]; 89% in test [3]; 78.8% in test [4]; 48.6% in test [5]; 99.1% in test [6]. Also, the growth in test [7] was 90.4%; in test [8], 105%; in test [9], 145%; in test [10] it was -19.1% (active).
On to `Cc1c(C(N)=O)sc2nc(SCC(=O)Nc3ccc(Cl)cc3)n(-c3ccccc3)c(=O)c12`, for which the growth was 87.9% in test [1]; 94.3% in [2]; 101% in [3]; 98.4% in test [4]; 73% in test [5]; 110% in test [6]. The growth in test [7] was 96.8%; in test [8], 98.1%; in test [9], 181%; in test [10], -16.1% (active).
For the compound `C=Cc1nn2c(CCC(=O)c3nc4ccccc4[nH]3)nnc2s1`, the growth in test [1] is 105%; in test [2] it was 110%; in test [3] it was 107%; in [4] it was 104%; in test [5], 98%; in [6], 98.2%. Besides, the growth in [7] is 102%; in test [8], 95%; in [9], 113%; in test [10], 97.5%.
For `C/C(=N/N=C(N)N)c1ccc(N)cc1`, the growth in [1] is 103%; in test [2], 102%; in [3], 96.3%; in test [4], 99.3%; in test [5] it was 92.1%; in [6], 107%. Also, the growth in test [7] was 105%; in test [8] it was 96.6%; in [9], 110%; in test [10], 154%.
Regarding `CC(C)[C@H]1CC[C@H]2[C@@H](CC[C@H]3[C@](C)(CN)CCC[C@]23C)C1`, the growth in test [1] was -57.7% (active); in test [2], 69%; in test [3], 98.1%; in test [4], 6.81% (active); in test [5], 65.1%; in test [6] it was 99.5%. Besides, the growth in test [7] is 92.7%; in [9], 102%.
On to `COc1ccc(C(=O)C(C)Br)cc1OC` (stereo not given), for which the growth in test [1] was 37.7%; in test [2], 85.8%; in test [3], 95.7%; in test [4], 78.7%; in [5] it was 98.6%; in test [6], 92.1%. In addition, the growth in test [7] is 86.3%; in test [8] it was 79.2%; in test [9], 112%; in [10], 86%.
`NNC(=O)C1CC2c3ccccc3C1c1ccccc12` (stereo not given): the growth in test [1] was 104%; in [2], 90.8%; in test [3], 107%; in test [4] it was 110%; in [5], 98.5%; in test [6] it was 110%. Further, the growth in test [7] is 97.1%; in test [9] it was 108%; in test [10], 109%.
As to `O=C(NN(C(=O)c1ccccc1)c1cccs1)c1ccccc1`, the growth in [1] is 98.5%; in test [2], 90.7%; in test [3] it was 100%; in test [4], 111%; in [5] it was 83.4%; in test [6], 101%. Also, the growth was 88.1% in test [7], 93.7% in [8], 115% in [9] and 107% in test [10].
In the case of `O=C(C(=O)N1CCCCC1)c1ccc(OC2OC(CO)C(O)C(O)C2O)cc1` (stereo not given), the growth in test [1] is 100%; in [2] it was 91.9%; in test [3], 96.8%; in test [4] it was 96.4%; in [5], 97.3%; in [6], 105%. The growth was 97.9% in test [7] and 104% in test [9].
With `N#CCCN(CCO)c1ccccc1`, the growth in [1] is 93.7%; in [2] it was 100%; in test [3] it was 101%; in [4], 101%; in [5], 86.7%; in test [6], 99.9%. In addition, the growth in test [7] is 103%; in [8] it was 107%; in test [9] it was 108%; in test [10] it was 101%.
`Cc1c(C(N)=O)sc2ncn(Cc3ccccc3)c(=O)c12`: the growth in test [1] is 103%; in test [2], 92.6%; in test [3], 102%; in [4] it was 96.9%; in test [5], 113%; in test [6], 103%. For the same compound, the growth is 102% in [7], 89.6% in test [8], 112% in test [9] and 109% in test [10].
`CCSc1nnc2n(Cc3ccccc3)c(=O)c3c(C)c(C(N)=O)sc3n12`: the growth in [1] is 100%; in test [2], 69.4%; in [3], 108%; in test [4], 103%; in test [5], 97.3%; in [6], 95.8%. The growth in [7] was 97.7%; in test [8], 95.6%; in test [9] it was 109%; in test [10], 102%.
As to `c1cnc2n[nH]c(Nc3ncnc4c3sc3ncccc34)c2c1`, the growth in test [1] was 95.4%; in [2], 84%; in [3] it was 101%; in test [4], 97.1%; in test [5], 104%; in test [6] it was 102%. The growth in test [7] was 87.1%; in [8], 85.6%; in test [9] it was 99%; in [10] it was 103%.
